PubChem BioAssay (EPA / NIEHS)
Results filed as inconclusive are left out. Active and inactive are the calls of the source. The calls were made as follows: active = hit-call score of the fitted dose curve at least 0.9, where 1 is the maximum; inconclusive = response in the unintended direction; inactive = score below 0.9.

Test: ACEA_ER_AUC_viability: ACEA Biosciences xCELLigence Real-Time Cell Analysis on Estrogen Receptor Agonism for Viability (AID 2283782);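 also: continuous compound exposure with impedance area under curve over 80 h; hit means loss of impedance signal meaning reduced cell growth or viability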
Method in brief: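 T-47D human breast cells in phenol red-free RPMI1640 with 10% charcoal-stripped FBS were dosed with an 8-point 1:4 dilution series from 100 uM top final concentration, in duplicate. Impedance-based growth was followed for 80 h; AUC analysed versus DMSO.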

| Compound | AC50 | outcome |
| --- | --- | --- |
| N#C/C=C/c1ccccc1 | 50 µM (active) | – |
| Nc1ccc(Sc2ccc(N)cc2)cc1 | – | inactive |
| Cc1ccc2c(c1N)C(=O)c1ccccc1C2=O | – | inactive |
| O=C(O)C(F)(F)OC(F)(F)C(F)(F)OC(F)(F)C(=O)O | – | inactive |
| CC(C)Nc1ccc(Nc2ccccc2)cc1 | 18 µM (active) | – |
| O=C(O)C(F)(F)OC(F)(F)C(F)(F)OC(F)(F)F | – | inactive |
| CCN(CC)C1CCCCC1 | – | inactive |
| NNC(N)=S | – | inactive |
| CC(Cl)CN(C)C (centres undefined) | 34.9 µM (active) | – |
| CC(O)C(F)(F)C(F)(F)F (centres undefined) | – | inactive |
| O=S(=O)(F)C(F)(F)C(F)(F)C(F)(F)C(F)(F)C(F)(F)C(F)(F)C(F)(F)C(F)(F)F | – | inactive |
| N#Cc1c(-c2ccc(Cl)cc2)[nH]c(C(F)(F)F)c1Br | 6.72 µM (active) | – |
| Cc1ccc(C(=O)Cl)cc1 | – | inactive |
| OCC(F)(F)OC(F)(F)C(F)(F)OC(F)(F)C(F)(F)OC(F)(F)CO | 137 µM (active) | – |
| FC(F)(F)C(F)(C(F)(F)F)C(F)(F)C(F)(F)CC1CO1 (centres undefined) | – | inactive |
| Cc1c([N+](=O)[O-])cc2c(c1[N+](=O)[O-])C(C)(C)CC2(C)C | 82.3 µM (active) | – |
| C=C(C)C(=O)OCC1CO1 (centres undefined) | – | inactive |
| C=CC(=O)OCC(F)(F)C(F)F | – | inactive |
| ClC(Cl)=C(c1ccc(Cl)cc1)c1ccccc1Cl | – | inactive |
| Nc1ccc([N+](=O)[O-])cc1Cl | – | inactive |
| Cn1[nH]nnc1=S | – | inactive |
| CCOP(=O)(O)C(N)=O | – | inactive |
| CNC(=O)Oc1ccc(N(C)C)c(C)c1 | 39.7 µM (active) | – |
| N#Cc1ccc(O)cc1 | – | inactive |
